Cycloheximide cs: counter-screen for Shiga toxin inhibitors: cycloheximide protein synthesis inhibition; cell reporter, cycloheximide protein synthesis inhibition counterscreen; max response, %; actives 12% (n = 300,000); in the data active = max response mostly above about 13%, no sharp cut-off; inactive = mostly below about 14%; note: read at 38.3 µM for the half of the compounds with a filed dose
Sm TGR inh: blocks Schistosoma mansoni thioredoxin glutathione reductase; Q962Y6; purified TGR, DTNB reduction, TNB absorbance 405 nm; Potency, µM (top dose mostly 114 µM), most hits filed as inhibitors; actives 3% (n = 360,000); AID 485364; note: nearly all actives have a fitted effect of over 60% in size
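TGR 20 nM + NADPH 100 uM (dispensed conc.), cpd preinc 15 min RT; start with NADPH (500 uM addition) then DTNB (15 mM addition). Kinetic TNB absorbance, 405 nm filter. Four-parameter Hill fit across titration.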
Shiga inhibitor: inhibitors of Shiga toxin in Vero cells; actives 9.2% (n = 290,000); Vero cells, Shiga toxin protein synthesis inhibition reporter; AID 2315; inhibition, % at 38.7 µM; in the data active = inhibition mostly above about 28%, no sharp cut-off; inactive = mostly below about 43%
FBPA Giardia inh: inhibitors of Giardia lamblia fructose-1,6-bisphosphate aldolase; A8B2U2; purified Giardia FBPA; Potency, µM (highest dose often 59.6 µM), usual class: inhibitors; actives 0.71% (n = 290,000); note: nearly all actives have a fitted effect of over 55% in size
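Giardia FBPA (40 nM reagent) was preincubated 10 min at RT with compound (up to 57.5 uM final), then substrate plus GAPDH/TPI/NAD/arsenate coupling system with diaphorase/resazurin was added; resorufin fluorescence (525/598 nm) was read after 20 min.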
LmPK inh: blocks Leishmania mexicana pyruvate kinase activity; actives 0.37% (n = 290,000); Q27686; purified LmPK, Kinase-Glo ATP luminescence, 1 h; AID 1721; Potency, µM (series often up to 57.5 µM), hits mostly inhibitors
Target sequence (Q27686 whole entry, looked up): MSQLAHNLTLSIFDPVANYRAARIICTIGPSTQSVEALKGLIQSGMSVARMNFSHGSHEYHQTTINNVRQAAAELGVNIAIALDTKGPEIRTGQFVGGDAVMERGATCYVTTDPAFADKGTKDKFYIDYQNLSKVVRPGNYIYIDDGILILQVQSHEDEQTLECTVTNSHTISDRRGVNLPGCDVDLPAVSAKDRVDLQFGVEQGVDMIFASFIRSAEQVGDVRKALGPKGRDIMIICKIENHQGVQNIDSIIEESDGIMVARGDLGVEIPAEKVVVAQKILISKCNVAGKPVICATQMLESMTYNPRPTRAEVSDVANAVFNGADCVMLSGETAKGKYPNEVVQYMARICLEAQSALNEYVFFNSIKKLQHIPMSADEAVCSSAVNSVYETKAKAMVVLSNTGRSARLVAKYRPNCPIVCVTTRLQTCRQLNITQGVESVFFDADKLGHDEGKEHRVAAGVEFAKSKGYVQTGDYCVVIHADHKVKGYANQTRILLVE
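qHTS format; LmPK 0.1 nM; substrates PEP 0.5 mM and ADP 0.1 mM. One-hour room-temperature incubation, then coupled luciferase luminescence; 0.5 nM enzyme wells mark activation.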
Tb PYK inh: T. brucei pyruvate kinase inhibition; Potency, µM (titrated, usually from 76.8 µM), usual class: inhibitors; Q57TT1; TbPYK enzyme, Kinase-Glo Plus ATP luminescence, 45 min; actives 0.12% (n = 410,000); AID 624173; note: nearly all actives have a fitted effect of over 50% in size
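Assay buffer: 50 mM TEA pH 7.2, 100 mM KCl, 10 mM MgCl2, 0.05% BSA, 0.01% Tween-20. Pyruvate kinase from T. brucei plus substrate met compound, then ADP (130 uM final). Luminescence was read post 45 min RT.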
A number is an active result; - = inactive; ? = inconclusive; . = no result shown; + = active, no number; [ ] = another dose, or the depositor's remark. The entries come from a sample that favours hits as a whole. Unless noted, calls come from the whole dose curve; as a rule, active = well fitted curve in the direction sought with a large enough effect; inconclusive = small, poorly fitted or top-dose-only effect, or another doubt; inactive = no such curve, though single readings can be large; an effect the other way counts as inactive or inconclusive.

SMILES | Cycloheximide cs | Sm TGR inh | Shiga inhibitor | FBPA Giardia inh | LmPK inh | Tb PYK inh
Cc1ccc(SCCSc2nc(C)cc(=O)[nH]2)cc1 | 40.2 | - | . | ? | - | -
Cc1ccc(-c2cc(C(=O)N3CCCC3)no2)cc1 | - | - | + | - | - | -
COc1ccccc1NC(=O)c1ccc(N)cc1 | 16 | -[11.4 µM] | 60 | - | - | -
CCSc1nnc(NC(=O)NC2CCCCC2)s1 | 35.7 | - | 48.9 | - | - | -
Cc1ccc(S(=O)(=O)N2CCOCC2)cc1NC(=O)COC(=O)c1ccc(Br)o1 | . | . | . | . | . | -
O=C(COc1ccccc1)Nc1cccc2nsnc12 | 65.7 | - | - | - | - | -
CS(=O)(=O)N1CCC(Oc2ccccc2C(=O)N2CCC[C@H]2CO)CC1 | 16.6 | - | - | . | - | -
CC(C)c1nnc(NC(=O)c2cccc(NC(=O)C(F)(F)F)c2)s1 | 47 | - | 84 | - | - | -
C=C1C(=O)[C@@]23[C@H](O)C[C@@H]4C(C)(C)CC[C@H](O)[C@@]4(C)[C@@H]2CC[C@@H]1[C@H]3O | - | 20µM | - | - | - | -
Clc1ncnc2scc(C3COc4ccccc4O3)c12 (stereo unspecified) | - | ? | - | - | - | -
O=C(NCCc1ccccc1)c1ccc2nc(N3CCOCC3)sc2c1 | 11.8 | - | - | - | - | -
COc1cccc(S(=O)(=O)N(C)C[C@@H]2Oc3ncc(C#CCN(C)C)cc3C(=O)N([C@H](C)CO)C[C@H]2C)c1 | . | . | . | . | . | -
CCN(CC)c1ccc(/C=C(\C#N)c2nc(-c3cccs3)c(NC(C)=O)s2)cc1 | - | - | - | - | - | .
Cn1c(C(C#N)C(=O)Cc2cccc3ccccc23)nc2ccccc21 (stereo unspecified) | - | - | - | - | - | -
CNC(=O)NC(=O)C(c1ccccc1)N(C)CC1COc2ccccc2O1 (stereo unspecified) | - | - | - | - | - | -
CCc1cc2c(=O)n(CC(C)C)cnc2s1 | 48.3 | - | 62.8 | - | - | -
COc1ccc(NC(=O)C2(C)CCN2Cc2csc3ccccc23)cc1OC (stereo unspecified) | . | . | . | . | . | -
CCOC(=O)c1sc(NC(=O)c2ccco2)c(C#N)c1C | - | - | - | - | - | -
O=C(O)c1ccc(N/N=C/c2ccc(-c3ccc(Cl)cc3Cl)o2)cc1 | 38.9 | - | 111.3 | - | - | -
Cn1c(C(=O)N2CCCC(C(=O)NCCCc3ccccc3)C2)cc2sccc21 (stereo unspecified) | - | - | - | - | - | ?
Cc1c(C(=O)NCCc2ccc(Cl)cc2)sc2nc3n(c(=O)c12)CCCC3 | . | 44.7µM | . | . | . | -
Nc1ccc2nn(-c3ccc(F)cc3)nc2c1 | 58.2 | - | 95.3 | - | - | -
COc1cc2[nH]c(C(=O)N3CCc4ccccc43)cc2c(OC)c1OC | 30 | - | 47 | - | - | -
O=C(CN1CCN(c2ccccc2F)CC1)N1CCc2ccccc21 | 14.5 | - | - | . | - | -
O=C(/C=C/c1cn(-c2ccccc2)nc1-c1cccnc1)N1CCCC1 | - | - | - | - | - | -
SMILES | Cycloheximide cs | Sm TGR inh | Shiga inhibitor | FBPA Giardia inh | LmPK inh | Tb PYK inh
CC(C)Cc1nnc(NC(=O)CSc2ccccn2)s1 | 23 | - | - | - | - | -
Nc1nc(SCc2ccccc2Cl)[nH]c(=O)c1-c1ccccc1 | - | - | - | - | - | -
c1ccc2c(-c3cc(NCc4ccncc4)n4nccc4n3)cccc2c1 | . | . | . | . | . | -
O=C(c1cc(-c2ccc(O)cc2)on1)N1CCCCCC1 | 34 | - | 61 | - | - | -
CC(C)COC(=S)Nc1ccccc1 | 32.0 | - | - | - | - | -
O=C1C(Cl)=C(NCCN2CCOCC2)C(=O)c2ncccc21 | - | . | - | - | . | .
COc1ccccc1-c1ccc(SCC(=O)N2CCOCC2)nn1 | - | - | - | - | - | -

Compound activity from PubChem.
